Assay results from PubChem BioAssay AID1259343 (VanderVen Lab, College of Veterinary Medicine, Cornell …, 2017).
Among all 6,200 compounds or so, about 2,900 (47%) were called active. The set was probably picked from earlier hits. The list shows a part of the results. Unmarked numbers belong to inactive results. No stated cut-off is given here; in the data, active means inhibition above about 50%; inactive means the rest.

Test: Mycobacterium tuberculosis growth inhibition, primary screen (AID 1259343)
Settings: inhibition: at 10 µM, stronger effect = higher value; outcome: 10 uM

| Compound | inhibition |
| --- | --- |
| O=c1ccc(-c2ccc(F)cc2)nn1Cc1ccc(Br)cc1 | 46.8% |
| N#CC(C#N)=Cc1ccc(-c2ccc(SC(F)F)cc2)o1 | -10.2% |
| COC(=O)NNC(=S)NC(=O)C12CC3CC(CC(C3)C1)C2 | 97.8% (active) |
| Brc1ccccc1OCc1cnn(-c2ccccc2)n1 | 21.9% |
| Fc1ccccc1NC(=S)NCC1COc2ccccc2O1 (stereo not given) | 11.1% |
| Cc1ccc(C#N)cc1S(=O)(=O)Nc1nnc(C(C)C)s1 | 31.9% |
| CCC1CCc2c(sc3nc[nH]c(=O)c23)C1 (stereo not given) | 51.2% (active) |
| Cc1ccc(NS(=O)(=O)c2cccc(C(F)(F)F)c2)c([N+](=O)[O-])c1 | 77.1% (active) |
| O=C(NCC1CCCCN1)c1cc(OCC(F)(F)F)ccc1OCC(F)(F)F (stereo not given) | 84.3% (active) |
| Clc1ccc(-c2nc(-c3ccccn3)no2)cc1 | 79.7% (active) |
| c1cn(-c2ccc(Oc3ccc4c(C5CC5)noc4n3)cc2)cn1 | 33.5% |
| CN(C(=O)CSc1nc2sc3c(c2c(=O)n1C)CCCC3)C1CCCCC1 | 18.9% |
| Cc1cc(=O)[nH]c(-n2nc(C)cc2NC(=O)C2c3ccccc3Oc3ccccc32)n1 | 100% (active) |
| COc1ccccc1CCNc1nncc(-c2ccccc2)n1 | inactive |
| O=C(Nc1cccc(-c2cccc(F)c2)c1)C1CCN(Cc2cccc3cnccc23)CC1 | 75.2% (active) |
| Cc1ccc(Cc2nc(CSCCc3ccccc3)cs2)cc1 | 63.4% (active) |
| COc1ccc(OC)c(Nc2nc(Cl)nc(Nc3cc(OC)ccc3OC)n2)c1 | 1.76% |
| CCOc1ccc(N2C(=O)C3N=NN(Cc4cccc(C)c4)C3C2=O)cc1 (stereo not given) | 78.4% (active) |
| NCCc1cccc(OCCCc2ccccc2)c1 | 57.2% (active) |
| CCCN(C)c1cc(Oc2ccc(C)cc2)ncn1 | 25.2% |
| S=C(Nc1ccccn1)NC1CC2CCC1C2 (stereo not given) | 97.7% (active) |
| COC(=O)C1=C(C)N(C)C(=O)C12c1ccccc1-c1oc(N)nc12 (stereo not given) | 58.3% (active) |

| Compound | inhibition |
| --- | --- |
| O=c1[nH]c2cc(Cl)ccc2c(O)c1-c1ccc(Oc2ccccc2)cc1 | 17.5% |
| O=C(c1cc2cc(Cl)ccc2o1)N1CCN(S(=O)(=O)c2ccccc2Cl)CC1 | 42.3% |
| COc1cccc(CN2CCC(C(=O)Nc3ccc(Oc4ccccc4F)cc3)CC2)c1 | 62.3% (active) |
| O=C(c1ccc2c(c1)CCO2)N1CCOC(c2ccc(Cl)c(Cl)c2)C1 (stereo not given) | 7.26% |
| CCCN(CCC)C(=O)c1nn(-c2ccccn2)c2nccc(-c3cccs3)c12 | 41.7% |
| COc1ccc(Br)cc1C=Cc1ccc2cccc(O)c2n1 | 17.6% |
| O=C(NC1CC1)c1c(NC(=O)C23CC4CC(CC(C4)C2)C3)sc2c1CCCC2 | 41.1% |
| CN(Cc1ccc(C(N)=O)cc1)Cc1ccccc1Br | 17.4% |
| CCOc1ccccc1NC(=O)Nc1ccc(Nc2cc(OC(C)C)nc(C)n2)cc1 | 14.6% |
| c1ccc(Oc2ccc3c(C4CC4)noc3n2)cc1 | 72.8% (active) |
| Nc1ccc2oc(-c3cncc(Br)c3)nc2c1 | 7.61% |
| COc1ccc(-c2nnc(CSC(=S)N3CCCC3)o2)cc1 | 84.2% (active) |
| c1ccc(-c2nc(SC(c3ccccc3)c3ccccc3)n[nH]2)cc1 | 22.5% |
| Fc1ccccc1CC1CCN(Cc2nc(-c3cccs3)no2)CC1 | 83.9% (active) |
| Cc1cc(NC(=O)c2cc(CC(C)C)on2)no1 | 47.4% |
| Cc1cc(=O)[nH]c(-n2nc(C3CC3)cc2NC(=O)c2ccccc2C(F)(F)F)n1 | 99.9% (active) |
| Cc1ccc(C2=CC(c3ccc(Cl)cc3)n3nnnc3N2)cc1 (stereo not given) | 102% (active) |
| Cc1nn2c(-c3cccc(C(F)(F)F)c3)cc(C(=O)O)nc2c1-c1ccccc1 | 89.3% (active) |
| O=C(NN=Cc1ccco1)c1cc(Br)ccc1O | 98.8% (active) |
| O=C(Cc1ccccc1O)N1CCc2cc(Br)ccc21 | 23.1% |
| c1ccc(CCCCc2nn3c(C4CC4)nnc3s2)cc1 | 34.8% |
| Oc1cc(CCC2CCCCN2)cc(-c2ccncc2)c1 (stereo not given) | 45.4% |

| Compound | inhibition |
| --- | --- |
| O=S(=O)(Nc1ccc2c(c1)OC1(CCCC1)O2)c1cccs1 | 27% |
| Brc1ccccc1-c1csc(=Nc2cccnc2)n1C1CC1 | 36.9% |
| Cc1cc(NC(=O)Cn2cnc3c(nnn3-c3cccc(F)c3)c2=O)no1 | 87.4% (active) |
| N#Cc1cccc(CN2CCN3C(C(=O)Nc4ccc(-n5cccn5)cc4)=COC3=NC2=O)c1 | 85.8% (active) |
| c1ccc2sc(Sc3ncnc4sccc34)nc2c1 | 59.5% (active) |
| CN(Cc1ccccc1C#N)c1ccc2ccccc2c1 | 30.3% |
| O=C(NNC(=O)c1cc2cc(Cl)ccc2o1)c1cnccn1 | 101% (active) |
| COc1cccc(C=NNC(=O)c2cc(-c3ccc(Cl)s3)[nH]n2)c1 | 68% (active) |
| CCCC(Nc1nc(-c2cccnc2)nc2c1cnn2C)c1cccs1 (stereo not given) | 27.3% |
| Cc1ccccc1OCC1=NN2C(=N)/C(=C/c3ccc(Br)o3)C(=O)N=C2S1 | 51.2% (active) |
| c1ccc(-c2nnc(NC3CCCCC3)s2)cc1 | 28.9% |
| O=C1c2ccccc2C(=O)N1CCCCNc1ccc(F)cc1F | 49.6% |
| O=C(NCc1ccc(S(=O)(=O)N2CCCCC2)cc1)NCc1cccc(C(F)(F)F)c1 | 91.4% (active) |
| CN(C)C(=O)c1ccc(-c2cnc3c(c2)CCN3CCCc2ccccc2)cc1 | 33.1% |
| O=C(C=Cc1ccco1)NC1CCCC1 | 25.8% |
| CCn1c(=S)[nH]c2sc3c(c2c1=O)CCCC3 | 38.1% |
| Cc1n[nH]c(C)c1CCCCCOc1cccc(Cl)c1 | 99.2% (active) |
| Nc1c(C(=O)CCC(=O)O)oc2ccc(Br)cc12 | 68% (active) |
| c1csc(-c2nc(SCC3COc4ccccc4O3)n[nH]2)c1 (stereo not given) | -27.5% |
| O=C(Nc1nc(-c2c[nH]c3ccccc23)cs1)c1ccc(F)cc1Cl | 17% |
| CC(C)SCC(=O)Nc1cnc2ccccc2c1 | 92.9% (active) |
